# Bioassay records deposited in PubChem BioAssay by several laboratories.
# SUMO Mot1 rescue: inhibitors of SUMOylation pathway: yeast Mot1-301 growth rescue; 1% of 320,000 active; growth rescue, % at 18.8 µM; S. cerevisiae Mot1-301 growth rescue, ATP luminescence, 38.5C; percent above DMSO median, 100 means doubled;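 active = every valid replicate shows activation above 250% relative to neutral control wells; inactive = the rest, any valid replicate at or below 250%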;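 note: OY570 slx delta 5 strain wells were the positive control but not used for scaling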
# M18AAP inhibitor: blocks P. falciparum M18 aspartyl aminopeptidase. recombinant PfM18AAP, H-Glu-NHMec fluorogenic cleavage. inhibition, % at 7.35 µM. 1.2% of 290,000 active;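 active = inhibition above the campaign mean inhibition over all tested compounds plus 3 SD, cut at about 28% in these data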;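 note: 0% = plate median of test compound wells and 100% = 2 mM ZnCl2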
# ALR inh: human ALR oxidase inhibition via reduced H2O2; 3.8% of 290,000 active; AID 485317; inhibition, % (test concentration not listed); purified ALR, DTT oxidation, H2O2 HRP-luminol luminescence;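 active = mean replicate inhibition above about 79%, with every replicate also reaching it, limit read from the data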
# Target sequence (P55789 whole entry, looked up): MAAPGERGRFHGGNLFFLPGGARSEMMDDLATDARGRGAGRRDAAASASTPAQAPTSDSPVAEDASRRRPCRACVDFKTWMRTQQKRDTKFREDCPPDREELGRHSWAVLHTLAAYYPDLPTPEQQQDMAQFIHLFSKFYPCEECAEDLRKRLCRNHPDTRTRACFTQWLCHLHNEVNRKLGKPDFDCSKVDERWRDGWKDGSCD
# HIF act: HIF pathway transcriptional activation; activation, % at 7.5 µM (by protocol); AID 1910; 0.32% of 300,000 active; U2OS HRE-luciferase reporter, luminescence; normalized: DMSO 0%, desferrioxamine 100%;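 active = mean activation of at least 10% of the iron chelator positive control signal, with at least half of replicates also reaching 10%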
# Yeast Mot1 SUMO: inhibits SUMO pathway, affecting Mot1-301 yeast growth; shares compounds with SUMO Mot1 rescue; S. cerevisiae Mot1-301 galactose growth, ATP luminescence, 24 h; -100 = growth of slx-deleted rescue strain; growth activity, percent, % at 42 µM; 2,300 tested, under 10 active;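 active = Signal drops as the depositor expects, and the fitted half-maximal dose is no more than ten times the top valid tested dose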;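 note: more negative values mean stronger growth rescue toward the control strain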
# Numbers without * were called inactive; · = no result given; + = active, no number. A selection: hits, their analogues and other compounds. The true share with any hit is near 5.3%.
SMILES,SUMO Mot1 rescue,M18AAP inhibitor,ALR inh,HIF act,Yeast Mot1 SUMO
O=c1cnc2ccccc2n1Cc1ccccc1C(F)(F)F,515*,-3,1,-2,0
COc1ccccc1N1CCN(CC(O)COc2ccc3c(c2)CCC3)CC1 (stereo not given),-6,3,0,0,·
Cc1c(C(=O)N2CCOCC2)c(S(=O)(=O)Nc2cccc(Br)c2)c(C)n1C,553*,-15,6,0,1
CN(CC(=O)Nc1ccccc1C(F)(F)F)C(=O)CSCc1ccccc1,-19,·,-9,0,·
NNC(=O)c1oc2nc(-c3ccccc3)cc(-c3ccccc3)c2c1N,477*,2,-2,-3,0
Cc1ccccc1-c1nc(CN2CCC(C(=O)NCCCN3CCCC(C)C3)CC2)c(C)o1 (stereo not given),6,-5,-8,-1,·
Nc1cc(-c2ccc(Cl)cc2)nn1S(=O)(=O)c1ccc(Cl)cc1,545*,-4,-3,0,0
CN1CC2(C)OC(=O)C(Cl)=C2CC1c1ccccc1 (stereo not given),431*,-8,-10,0,-1
CC1Cc2ccccc2N1C(=O)Cn1c(=O)cc(O)c2ccccc21 (stereo not given),636*,4,-12,-1,0
O=C(NCc1ccco1)/C(=C/c1ccc([N+](=O)[O-])cc1)NC(=O)c1ccco1,9,5,-17,0,·
Cc1ccc(NC(=S)NC(NC(=O)c2ccccc2C)C(Cl)(Cl)Cl)c(C)c1 (stereo not given),627*,-11,-5,-1,0
CC1(C)Oc2ccc3ccc(=O)oc3c2/C(=C/Nc2ccc(O)cc2)C1=O,984*,1,20,0,0
COc1ccc2c(c1)[C@H]1[C@H](CO2)[C@H](c2ccccc2)[C@]2(C)C(=O)Nc3ccc(Br)cc3C(=O)N12,548*,·,5,·,-1
COc1ccc(CN2CCNC(=O)C2CC(=O)NCc2cn3ccc(C)cc3n2)c(OC)c1 (stereo not given),838*,5,-5,0,-1
N#Cc1cc2c(nc1SC1CCCCC1O)CCCC2 (stereo not given),485*,1,8,0,1
COc1ccc2nc(NC(=O)c3cccc(S(=O)(=O)N4CCOCC4)c3)sc2c1,102,-11,-5,2,·
CC(C)n1c(CN(C)c2ccccc2)nc2ccccc21,875*,4,97*,-8,0
COc1ccc(C#Cc2c(-c3ccccc3)n(C)c3ccccc23)cc1,6,·,2,·,·
CCC(C)NC(=O)CSc1c2c(nc3ccccc13)CCCC2 (stereo not given),-9,-2,37,0,·
CCCCNC(=O)C1C2C=CC3(CN(Cc4ccc(C)cc4)C(=O)C13)O2 (stereo not given),859*,4,11,0,0
O=C(Nc1nccs1)c1ccc2ccccc2c1,10,6,0,2,·
CC(C)(C)OC(=O)N1CCN(C(=O)c2[nH]cnc2C(=O)Nc2cccc(Cl)c2)CC1,-15,·,-6,·,·
COc1ccc(NC(=O)CC(=O)Nc2ccc(OC)cc2)cc1,-6,·,-10,0,·
CCn1c(SCC(=O)c2ccccc2)nnc1-c1cnccn1,-15,-4,51,2,·
C[C@@]12C(=O)Nc3cc(Cl)ccc3C(=O)N1[C@H]1c3ccccc3OC[C@@H]1[C@@H]2c1ccccc1,454*,·,-1,·,-1
SMILES,SUMO Mot1 rescue,M18AAP inhibitor,ALR inh,HIF act,Yeast Mot1 SUMO
CCOc1ccc2[nH]c(=O)c(CN(Cc3ccco3)C(CC)c3nnnn3Cc3ccccc3)cc2c1 (stereo not given),+,22,-1,0,0
CSCC(=O)N1CCc2ccc(NC(=O)c3ccccc3Cl)cc2C1,10,-7,-5,2,·
Cc1ccccc1NC(=O)c1ccccc1NC(=O)c1ccco1,402*,7,-2,1,1
Cn1cnc(S(=O)(=O)N2CCN(c3ccc(F)cc3)CC2)c1,-4,-7,59,0,·
COC(=O)c1ccc(/C=N/Nc2nc(-c3ccccc3)cs2)cc1,0,9,70,3,·
O=C(Nc1cccc(Cl)c1)NC1CCS(=O)(=O)C1 (stereo not given),-5,3,-35,0,·
O=C(NCc1cccnc1)Nc1ccccc1,564*,-5,-6,0,0
CCc1ccc(S(=O)(=O)NCc2cccnc2)cc1,571*,-15,-1,-16,-1
COc1ccc2c(c1OC)C(=O)OC2Nc1nc(-c2cc3ccccc3oc2=O)cs1 (stereo not given),·,9,·,1,·
COc1ccccc1N(/N=C1\Sc2ccccc2C1=O)C(C)=O,-16,1,12,-3,·
CS(=O)(=O)N(CC(=O)N1CCCCCC1)Cc1ccc(Cl)cc1,589*,-1,0,0,0
